# Assay results taken from PubChem BioAssay (Tox21).
# Activity calls are given as the source filed them. Calls come from the whole dose curve; as a rule, active = well fitted curve in the direction sought with a large enough effect in the repeat runs; inconclusive = weak or mixed curves; inactive = flat fitted curve, though single readings scatter.
# Test: qHTS assay to test for compound auto fluorescence at 535 nm (green) in HEK293 cell free culture (AID 720682)
# Details: cell-free medium, green autofluorescence 485/535 nm; series mostly up to 91.3 µM
# Text: U.S. Tox21 Program National Center for Advancing Translational Sciences [NCATS] NIH Chemical Genomics Center [NCGC] U.S. Environmental Protection Agency [EPA] National Institutes of Environmental Health Sciences [NIEHS] National Toxicology Program [NTP] U.S. Food and Drug Administration [FDA] Tox21 Assay Overview: Compound auto fluorescence often interferes with screening of the compound library against various biological targets and signaling pathways. Some of these compounds may have fluorophoric properties. Such properties may interfere with the assay outputs resulting in false positives and/or negatives. To decrease such complications and ensure the compound activities are relevant in terms of biological response, the Tox21 10K compound library was screened for auto fluorescence. From the fluorophores used as reporter signals in our screening assays, the auto fluorescence equivalencies of compounds against three fluorophores have been evaluated: Triamterene, Fluorescein and Rose Bengal sodium for blue, green and red fluorescence, respectively. The fluorescence intensities were measured using Excitation/Emission wavelengths at 405/460nm, 485/535nm and 540/590nm for blue, green and red labels, respectively. This assay includes the green fluorescence data.
# Tox21 Assay Protocol Summary: 5 uL of culture medium (DMEM containing 10% FBS) per well was dispensed into black wall/clear bottom 1536-well plates using a Multidrop Combi Dispenser (ThermoFisher Scientific, Waltham, MA). After 23 nL compound or DMSO vehicle was transferred into assay plate by a pintool work station (Kalypsys, San Diego, CA), fluorescence intensities in the assay plates were measured by an Envision (PerkinElmer, Shelton, CT) plate reader using three labels for measuring blue, green and red fluorescence at […] 460, 535 and 590nm respectively.
row,Structure (SMILES),outcome
1,CN(C)C(=O)Nc1cccc(C(F)(F)F)c1,inactive
2,CC[N+](=O)[O-],inactive
3,C=CCN=C=S,inactive
4,O=C(O)COc1ccccc1,inactive
5,CNC(=O)O/N=C/C(C)(C)SC,inactive
6,OCC(O)CCl (stereo not given),inactive
7,Cc1ccc(N=C=O)cc1N=C=O,inactive
8,CCNc1nc(Cl)nc(NC(C)C)n1,inactive
9,Cl/C=C/Cl,inactive
10,Clc1cnc(Oc2ccc(Oc3ncc(Cl)cc3Cl)cc2)c(Cl)c1,inactive
11,OC[C@@H](O)[C@H]1O[C@@H]2O[C@H](C(Cl)(Cl)Cl)O[C@@H]2[C@H]1O,inactive
12,N#Cc1cccc(C#N)c1,inactive
13,Nc1ccc(N)cc1,inactive
14,Nc1nc(N)nc(NC2CC2)n1,inactive
15,C=C(C)C(=O)OCC(CC)CCCC (stereo not given),inactive
16,CN(C)C(=O)C(c1ccccc1)c1ccccc1,inactive
17,OCCCCO,inactive
18,C[C@]12CC[C@H](O)CC1=CC[C@@H]1[C@@H]2CC[C@]2(C)C(=O)CC[C@@H]12,inactive
19,O=C(O)Cc1ccccc1,inactive
20,c1ccc2c(c1)CCCC2,inactive

row,Structure (SMILES),outcome
1,O=[N+]([O-])c1ccc(Cl)cc1,inactive
2,Cc1cc(Cl)ccc1OC(C)C(=O)O (stereo not given),inactive
3,Cc1ccc(O)c(C)c1,inactive
4,CC(C)(C)C(=O)CCl,inactive
5,N#Cc1ccccn1,inactive
6,Oc1c(Br)cc(Br)cc1Br,inactive
7,COP(=S)(OC)Oc1ccc(SC)c(C)c1,inactive
8,Sc1ccccc1,inactive
9,Nc1cccc(Cl)c1,inactive
10,CNC(=O)O/N=C/C(C)(C)S(C)(=O)=O,inactive
11,CCCCC(CC)C(=O)Cl (stereo not given),inactive
12,CNC(=O)Oc1cccc2ccccc12,inactive
13,Nc1ncc([N+](=O)[O-])s1,inactive
14,C/C=C/c1ccc2c(c1)OCO2,inactive
15,C[C@H]1C(=O)O[C@@H]2CCN3CC=C(COC(=O)[C@](C)(O)[C@]1(C)O)[C@H]23,inactive
16,CN1C(=O)CCS(=O)(=O)C1c1ccc(Cl)cc1 (stereo not given),inactive
17,CCOP(=S)(OCC)Oc1ccc([N+](=O)[O-])cc1,inactive
18,Nc1cc(Cl)cc(Cl)c1,inactive
19,CN(C)CCC#N,inactive
20,CCSC(=O)N1CCCCCC1,inactive
